Assay outcomes (PubChem BioAssay)
Pf growth 96h – Primary qHTS for delayed death inhibitors of the malarial parasite plastid, 96 hour incubation; P. falciparum luciferase reporter growth, 96 h; Potency, µM (top dose mostly 28.7 µM), inactives show top-dose activity change, negative = inhibition, usual class: inhibitors; hit rate 6.9% among 320,000; AID 504834, 2011; further: potency means the concentration at half of the fitted maximal effect; on the % scale 0 is the no-effect control and ±100 the full control effect
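Readout is luminescence from an integrated firefly luciferase in P. falciparum. Red cells, 2% hematocrit and 0.05% parasitemia final, were cultured with compound through two parasite generations (96 hours) at 37 C, 5% CO2.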
MARV entry inh – qHTS for inhibitors of binding or entry into cells for Marburg Virus; Marburg virus pseudotyped entry inhibition, cell reporter; Potency, µM (highest dose often 37.8 µM), for the others: at the top dose activity change, negative = inhibition, usual class: inhibitors; hit rate 1.8% among 300,000; calls by dose curve; tested in HEK293 cells; further: potency means the concentration at half of the fitted maximal effect; on the % scale 0 is the no-effect control and ±100 the full control effect
Pf growth 48h – Primary qHTS for delayed death inhibitors of the malarial parasite plastid, 48 hour incubation | P. falciparum luciferase growth in erythrocytes, 48 h | Potency, µM (top dose mostly 28.7 µM), for inactives: at the top dose activity change, negative = inhibition, most hits filed as inhibitors | hit rate 5.9% among 310,000 | AID 504832, 2011; further: potency means the concentration at half of the fitted maximal effect; on the % scale 0 is the no-effect control and ±100 the full control effect
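Parasite viability was followed by luminescence of a genomically integrated firefly luciferase. Cultures held 0.1% parasitemia at 2% hematocrit (final), incubated under 5% CO2 at 37 C.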
Lassa entry inh – qHTS for Inhibitors of binding or entry into cells for Lassa Virus; Lassa virus pseudotype entry inhibition, cell reporter; Potency, µM (series often up to 37.9 µM), for the others: top-dose activity change, negative = inhibition, actives largely listed as inhibitors; hit rate 1.2% among 300,000; calls by dose curve; tested in HEK293 cells; further: potency means the concentration at half of the fitted maximal effect; on the % scale 0 is the no-effect control and ±100 the full control effect; nearly all actives have a fitted effect of over 50% in size
Shiga toxin inh – A qHTS for Small Molecule Inhibitors of Shiga Toxin | Vero cells, Shiga toxin protein synthesis inhibition reporter | hit rate 9.2% among 290,000 | inhibition, % at 38.7 µM | AID 2315, 2010; in the data active means inhibition mostly above about 28%, no sharp cut-off; inactive means mostly below about 43%; further: 0% is about no effect
CHX counter – Cycloheximide Counterscreen for Small Molecule Inhibitors of Shiga Toxin. cell reporter, cycloheximide protein synthesis inhibition counterscreen. max response, %. hit rate 12% among 300,000; in the data active means max response mostly above about 13%, no sharp cut-off; inactive means mostly below about 14%; further: read at 38.3 µM for the half of the compounds with a filed dose; 0% is about no effect
Numbers without * were called inactive; i = inactive; ? = inconclusive; . = no result shown; [ ] = remark or other dose. Only some compounds are listed: those with a hit (about 19% of all), similar ones and a draw of the others. Unless noted, the call rests on the fitted dose curve; in most records, active means well fitted inhibition curve with a large enough effect; inconclusive means small, poorly fitted or top-dose-only effect, or another doubt; inactive means no such curve, though single readings can be large or run the other way.

SMILES	Pf growth 96h	MARV entry inh	Pf growth 48h	Lassa entry inh	Shiga toxin inh	CHX counter
Cc1ccc(N(Cc2ccccc2)C(=O)Cc2ccc(S(=O)(=O)N3CCOCC3)s2)cc1	?	-6.5%	13.1µM*	?	.	.
COC(=O)c1ccc(COc2cc(O)c3c(c2)OC(C)(C)CC3=O)cc1	.	-9.5%	?	-6.2%	-3.9	16.7
Cc1cc2oc(C(=O)Nc3nonc3C)c(C)c2cc1Cl	8.28µM*	.	75.0%	.	1.0	7.7
C(=N\Nc1nc2ccccc2s1)/c1ccc2c(c1)OCO2	?	?	280.9%	?	89.9*	71.9*
Cc1nn(-c2ccccc2)c(C)c1-c1nnc(C(F)(F)F)o1	25.2%	.	16.0%	.	-4.1	1.8
C=CCn1cc(C(=O)OC)c(=O)c2cc(S(=O)(=O)N3CCCCCC3)ccc21	0.0%	-2.5%[46.1 µM]	?	1.1%[46.1 µM]	36.8	1.5
O=C(Cn1ncc(Cl)c(Cl)c1=O)c1ccc2c(c1)OCCO2	.	?	.	12.6µM*	.	.
Cc1ccn2c(=O)nc(SCC(=O)Nc3ccc4c(c3)OCO4)nc2c1	36.9%	?	-9.8%	-28.3%	.	.
O=C(Nc1cccc(Cl)c1)NC1CCCCC1	-14.8%	-23.0%	102.0%	?	91.5*	37.9*
COc1ccc(-c2oc3ccccc3c2C(=O)OCc2ccc(O)cc2)cc1	47.2%	.	142.7%	.	27.7*	24.3*
COc1ccc(C(=O)/C=C/Nc2ccc([N+](=O)[O-])cc2C)cc1OC	0.0%	-15.4%	5.0%	12.4%	13.9	5.1
CCCn1nnc(NC(=O)c2ccc(-c3cccc(Cl)c3)o2)n1	?	7.0%	57.6%	?	139.8*	41.0*
CC1=NN(c2ccccc2)C(=O)/C1=C\c1cc(C)n(-c2cccnc2)c1C	?	7.0%	?	?	14.9	2.1
COc1ccc(-n2c(=O)c3ccc(C(=O)NCc4ccc(C)cc4)cc3n(Cc3cccc(Cl)c3)c2=O)cc1	.	-9.1%[46.1 µM]	.	12.6%[46.1 µM]	.	.
COc1cccc(CN(C)C(=O)c2ccc(S(=O)(=O)Nc3ccccc3F)cc2)c1OC	-9.5%	29.6%	?	-0.4%	.	.
O=C(Nc1ccccc1)c1nc[nH]c1C(=O)O	.	?	.	11.6%[46.1 µM]	.	.
COc1ccc(C(O)(c2ccccc2)C(C(=O)O)c2ccccc2)cc1 (stereo not drawn)	.	15.7%[46.1 µM]	.	0.6%[46.1 µM]	.	.
CCn1c(-c2nonc2N)nc2ccncc21	.	.	.	-5.9%	.	.
O=C(NN1CC(=O)N(c2cc(Cl)cc(Cl)c2)CC1=O)c1sccc1Cl	-0.9%	.	?	.	-5.9	-0.3
CC(NC(=O)c1ccc(F)cc1Cl)C1CC2CCC1C2 (stereo not drawn)	0.8%	4.4%[46.1 µM]	9.8%	18.4%	36.3	5.9
O=C1N(c2ccccc2C(F)(F)F)O[C@@]1(c1ccccc1)C1CCCCC1	?	.	1.47µM*	.	.	.
CN(C)/C=N/c1nc2ccc3c(c2s1)CCCC3	?	?	129.1%	?	87.3*	36.4*
COc1ccc(Nc2nc3ccccc3n2C)cc1	-17.7%	2.7%	97.4%	9.3%	40.0*	35.3*
CN1CCN(/N=C/c2ccc(Cl)c(Cl)c2)CC1	161.8%	?	134.2%	?	84.0*	37.8*
O=C(Nc1nc2ccccc2n1Cc1ccc(Cl)cc1)c1ccco1	-20.0%	?	11.7µM*	?	13.7	3.1
Fc1ccc(Cn2ccc(-c3cnc(-c4ccccc4)s3)n2)cc1	15.4%	?	.	-25.8%	67.2	39.3*
COc1cc(/C=C(\C#N)C(=O)NC2CCCCC2)ccc1OCc1ccc(C(=O)O)cc1	-8.7%	?	6.57µM*	14.6%[46.1 µM]	33.9	10.5
COc1ccc(NC(=O)CCC(=O)c2ccc(C(C)C)cc2)cc1	42.7%	.	29.4%	.	12.1	5.2
CCc1cc2c(CN(C)Cc3ccccc3F)cc(=O)oc2cc1O	?	?	?	11.9%[46.1 µM]	22.5	2.3
Cc1cccc(-c2noc(-c3ccno3)n2)c1	17.2%	.	20.7%	.	91.1*	40.3*
